The panel holds about 79,000 compounds, 15% with a hit somewhere; the sample as a whole holds those more often. Calls of active or inactive are those of the source. Cut-off read from the data, not from the text of the source: active = growth inhibition above about 70%; inactive = the rest.
Experiments:
[1] = NCI Yeast Anticancer Drug Screen. Data for the mlh1 strain (AID 171);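 note: 0% = growth of vehicle-treated control cultures of the same strain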; conditions: S. cerevisiae mlh1 strain growth inhibition, stronger effect = higher value
Summary of the method: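 Test agents were incubated with yeast bearing a defined DNA damage repair or cell cycle control alteration; values are growth inhibition normalised to vehicle-treated cultures.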

[2] = NCI Yeast Anticancer Drug Screen. Data for the sgs1 strain (AID 173);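 note: 0% = growth of vehicle-only control cultures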; conditions: S. cerevisiae sgs1 mutant, stronger effect = higher value
Summary of the method: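 Strain with an altered DNA repair or cell cycle pathway exposed to compound. Growth then measured. Value = inhibition versus vehicle control.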

[3] = NCI Yeast Anticancer Drug Screen. Data for the mlh1 rad18 strain (AID 175); conditions: S. cerevisiae mlh1 rad18 strain growth inhibition, stronger effect = higher value
Summary of the method: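 A repair-deficient yeast strain is exposed to test compound, and growth is scored relative to vehicle-treated controls.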

[4] = NCI Yeast Anticancer Drug Screen. Data for the rad18 strain (AID 177); conditions: S. cerevisiae rad18 mutant growth inhibition, stronger effect = higher value
Summary of the method: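 DNA-repair-defective yeast; compound treatment; growth inhibition scored against vehicle.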

[5] = NCI Yeast Anticancer Drug Screen. Data for the rad52 strain (AID 147);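 note: 0% = growth of vehicle-treated control cultures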; conditions: S. cerevisiae rad52 mutant growth inhibition, stronger effect = higher value
Summary of the method: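 Growth of repair-deficient yeast cells was compared between compound-treated and vehicle-treated cultures to give percent inhibition.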

[6] = NCI Yeast Anticancer Drug Screen. Data for the rad50EPP+ strain (AID 151);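 note: 0% = growth of vehicle-treated control cultures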; conditions: S. cerevisiae rad50 mutant strain, stronger effect = higher value
Summary of the method: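 Measured: growth inhibition of rad50EPP+ yeast. Reference: vehicle-treated controls. Screen uses strains with defined genetic alterations in DNA damage repair or cell cycle control.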

[7] = NCI Yeast Anticancer Drug Screen. Data for the mgt1 strain (AID 153); conditions: S. cerevisiae mgt1 mutant growth inhibition, stronger effect = higher value
Summary of the method: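 Compounds were applied to mgt1 mutant yeast, and growth was then compared against vehicle-treated control cultures to give percent inhibition.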

[8] = NCI Yeast Anticancer Drug Screen. Data for the rad50 strain (AID 155);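 note: 0% = growth of vehicle-only cultures of the same strain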; conditions: S. cerevisiae rad50 strain growth inhibition, stronger effect = higher value
Summary of the method: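 Cells are treated with compound, grown, and their growth is then scored against vehicle-only cultures of the same repair-deficient yeast strain.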

[9] = NCI Yeast Anticancer Drug Screen. Data for the mec2-1 strain (AID 157); conditions: S. cerevisiae mec2-1 strain, stronger effect = higher value
Summary of the method: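 Compounds were applied to mec2-1 yeast cells. Their growth was then compared with that of vehicle-treated cultures to give growth inhibition.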

[10] = NCI Yeast Anticancer Drug Screen. Data for the rad14 strain (AID 159);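 note: 0% = growth of vehicle-treated control cultures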; conditions: S. cerevisiae rad14 strain growth inhibition, stronger effect = higher value
Summary of the method: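 Readout: yeast growth inhibition, referenced to vehicle-only cultures. Strain bears a defined alteration in DNA damage repair.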

[11] = NCI Yeast Anticancer Drug Screen. Data for the sgs1 mgt1 strain (AID 161);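 note: 0% = growth of cultures given vehicle only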; conditions: S. cerevisiae sgs1 mgt1 strain, stronger effect = higher value
Summary of the method: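 Yeast cells carrying a defined DNA-repair defect were exposed to test compounds. Growth inhibition was measured relative to vehicle-treated controls.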

[12] = NCI Yeast Anticancer Drug Screen. Data for the CLN2oe strain (AID 163);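 note: 0% = growth of vehicle-only control cultures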; conditions: S. cerevisiae CLN2oe strain, stronger effect = higher value
Summary of the method: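 Cells of an engineered yeast line with disturbed cell-cycle regulation are treated with compound. Inhibition of growth is then calculated relative to the vehicle-treated reference.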

[13] = NCI Yeast Anticancer Drug Screen. Data for the cln2 rad14 strain (AID 165);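 note: 0% = growth equal to vehicle treated cultures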; conditions: S. cerevisiae cln2 rad14 strain, stronger effect = higher value
Summary of the method: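 Strain: cln2 rad14 yeast, altered in cell cycle control and DNA damage repair. Read-out: growth inhibition vs vehicle.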

[14] = NCI Yeast Anticancer Drug Screen. Data for the bub3 strain (AID 167); conditions: S. cerevisiae bub3 mutant strain, stronger effect = higher value
Summary of the method: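 Part of a panel of yeast mutants defective in DNA damage repair or cell cycle regulation. Each strain is grown with compound, and inhibition is calculated relative to solvent-treated cultures.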

[15] = NCI Yeast Anticancer Drug Screen. Data for the wt1 strain (AID 149);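 note: 0% = growth of vehicle-treated wt1 cultures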; conditions: S. cerevisiae wt1 strain (SPY 50644) growth inhibition, stronger effect = higher value
Summary of the method: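 The wt1 strain was treated with compounds, and growth was compared with vehicle-treated cultures to give inhibition.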

[16] = NCI Yeast Anticancer Drug Screen. Data for the wt2 strain (AID 169);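 note: 0% = growth of vehicle-treated yeast cultures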; conditions: S. cerevisiae wt2 strain growth inhibition, stronger effect = higher value
Summary of the method: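 Growth of compound-treated yeast is measured and expressed as inhibition relative to vehicle-only controls.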

[17] = at 5.0 µM (retest, dose inferred, filed as 0.5)
[18] = at 50.0 µM (retest, dose inferred, filed as 5.0)

Measured: growth inhibition

CCCCCCCCCCCCCCCCCCNc1nc(=O)n(C2CC(OP(=O)(O)OCC3OC(n4cc(F)c(=O)[nH]c4=O)CC3O)C(CO)O2)cc1F (centres undefined)
inactive: [1]; at 1.2 µM 10% | [1]; at 3.7 µM 19% | [1]; at 11.0 µM 7% | [1]; at 33.0 µM 18% | [2]; at 1.2 µM 1% | [2]; at 3.7 µM -5% | [2]; at 11.0 µM -9% | [2]; at 33.0 µM 22% | [3]; [17] 34% | [4]; at 1.2 µM 9% | [4]; at 3.7 µM -9% | [4]; at 11.0 µM -16% | [4]; at 33.0 µM 35%
active: [1]; at 100.0 µM 75% | [2]; at 100.0 µM 78% | [3]; [18] 93% | [3]; at 50.0 µM 86% | [4]; at 100.0 µM 89%

Cc1cccc(C)c1NC(=O)CCC(=O)C(C)C(=O)c1ccc(O)cc1 (centres undefined)
inactive: [5]; at 1.2 µM 2% | [5]; at 3.7 µM 1% | [5]; at 11.0 µM 2% | [5]; at 33.0 µM 1% | [5]; at 100.0 µM 0% | [6]; at 1.2 µM 0% | [6]; at 3.7 µM -1% | [6]; at 11.0 µM 1% | [6]; at 33.0 µM 1% | [6]; at 100.0 µM 8% | [7]; at 1.2 µM -1% | [7]; at 3.7 µM 4% | [7]; at 11.0 µM -3% | [7]; at 33.0 µM -2% | [7]; at 100.0 µM -5% | [8]; at 1.2 µM -1% | [8]; at 3.7 µM 0% | [8]; [17] 1% | [8]; at 11.0 µM 1% | [8]; at 33.0 µM 1% | [8]; [18] 2% | [8]; at 50.0 µM 57.6% | [8]; at 100.0 µM 0% | [9]; at 1.2 µM -6% | [9]; at 3.7 µM -5% | [9]; [17] -2% | [9]; at 11.0 µM -6% | [9]; at 33.0 µM -3% | [9]; [18] 8% | [9]; at 50.0 µM 15.1% | [9]; at 100.0 µM -5% | [10]; at 1.2 µM -1% | [10]; at 3.7 µM 2% | [10]; at 11.0 µM 2% | [10]; at 33.0 µM 0% | [10]; at 100.0 µM -1% | [11]; [17] 0% | [11]; [18] 5% | [11]; at 50.0 µM 23.2% | [12]; at 1.2 µM -5% | [12]; at 3.7 µM -4% | [12]; at 11.0 µM -3% | [12]; at 33.0 µM 1% | [12]; at 100.0 µM -3% | [13]; [17] -2% | [13]; [18] 2% | [13]; at 50.0 µM 50% | [14]; at 1.2 µM -2% | [14]; at 3.7 µM -2% | [14]; [17] 0% | [14]; at 11.0 µM -2% | [14]; at 33.0 µM -2% | [14]; [18] 7% | [14]; at 50.0 µM 11.8% | [14]; at 100.0 µM 5% | [1]; at 1.2 µM -2% | [1]; at 3.7 µM -3% | [1]; at 11.0 µM -1% | [1]; at 33.0 µM -2% | [1]; at 100.0 µM -1% | [2]; at 1.2 µM -2% | [2]; at 3.7 µM -2% | [2]; at 11.0 µM -2% | [2]; at 33.0 µM -2% | [2]; at 100.0 µM 0% | [3]; [17] -1% | [3]; [18] 6% | [3]; at 50.0 µM 6.95% | [4]; at 1.2 µM -2% | [4]; at 3.7 µM -1% | [4]; at 11.0 µM 0% | [4]; at 33.0 µM -2% | [4]; at 100.0 µM 0%

CC(C)OC(=O)NNc1cc(Cl)ccc1Cl
inactive: [5]; at 1.2 µM 0% | [5]; at 3.7 µM 18% | [5]; at 11.0 µM 41% | [5]; at 33.0 µM 38% | [5]; at 100.0 µM 66% | [15]; at 1.2 µM -2% | [15]; at 3.7 µM 5% | [15]; at 11.0 µM 29% | [15]; at 33.0 µM 34% | [15]; at 100.0 µM 31% | [7]; at 1.2 µM -4% | [7]; at 3.7 µM 2% | [7]; at 11.0 µM 19% | [7]; at 33.0 µM 21% | [8]; at 1.2 µM -3% | [8]; at 3.7 µM 22% | [8]; [17] 19% | [8]; at 11.0 µM 41% | [8]; at 33.0 µM 36% | [8]; [18] 44% | [8]; at 50.0 µM 38% | [9]; at 1.2 µM -4% | [9]; at 3.7 µM 8% | [9]; [17] 9% | [9]; at 11.0 µM 34% | [9]; at 33.0 µM 33% | [9]; [18] 20% | [9]; at 50.0 µM 36.4% | [10]; at 1.2 µM -4% | [10]; at 3.7 µM 3% | [10]; at 11.0 µM 20% | [10]; at 33.0 µM 48% | [11]; [17] 17% | [11]; [18] 48% | [11]; at 50.0 µM 44.2% | [13]; [17] 4% | [13]; [18] 21% | [13]; at 50.0 µM 26% | [14]; at 1.2 µM 4% | [14]; at 3.7 µM -1% | [14]; [17] 32% | [14]; at 11.0 µM 19% | [14]; at 33.0 µM 39% | [14]; [18] 60% | [14]; at 100.0 µM 47% | [16]; at 1.2 µM 3% | [16]; at 3.7 µM 4% | [16]; at 11.0 µM 23% | [16]; at 33.0 µM 29% | [16]; at 100.0 µM 35% | [1]; at 1.2 µM -1% | [1]; at 3.7 µM 8% | [1]; at 11.0 µM 41% | [1]; at 33.0 µM 50% | [1]; at 100.0 µM 58% | [2]; at 1.2 µM 0% | [2]; at 3.7 µM 10% | [2]; at 11.0 µM 44% | [2]; at 33.0 µM 44% | [2]; at 100.0 µM 54% | [3]; [17] 57% | [4]; at 1.2 µM 2% | [4]; at 3.7 µM 69% | [4]; at 11.0 µM 69% | [4]; at 33.0 µM 62%
active: [7]; at 100.0 µM 88% | [8]; at 100.0 µM 87% | [9]; at 100.0 µM 77% | [10]; at 100.0 µM 99% | [14]; at 50.0 µM 99% | [3]; [18] 89% | [3]; at 50.0 µM 75.2% | [4]; at 100.0 µM 86%
